SMILES strings stand for the structures. Out of some 6,200 compounds screened, about 2,900 (47%) were called active. Rule as the data show it: active = inhibition above about 50%; inactive = the rest. The set was probably picked from earlier hits. The list shows a part of the results.

The nature of this test: Mycobacterium tuberculosis growth inhibition, primary screen (AID 1259343). The conditions noted are these: inhibition: at 10 µM, active compounds read high; outcome: 10 uM.
In general, inhibition refers to the relative decrease from the control value, in per cent. For the compound `CCCS(=O)(=O)NCc1nc(NCCCc2ccccc2)c2ccccc2n1`, the inhibition was 33.8% (inactive).
With `S=C(NCC1CCCCC1)Nc1ccccc1Cl` the figure was 89.6% (active); with `S=c1[nH]nc(-c2ccccc2)c2ccccc12`, 70.8% (active); with `CC(C)(C)n1ncc(NCc2cccc3c2OCO3)c(Cl)c1=O`, 27.4% (inactive).
In the case of `CCNC(=O)c1ccc([N+](=O)[O-])o1` it was 15.7% (inactive); in that of `O=C(Nc1ccc(-c2ccco2)cc1)C1CCCN(Cc2cccc3c2OCO3)C1` (configuration not stated), 85% (active).
In the case of `Fc1ccccc1Cc1noc(CN2CC[C@@H]3CCCC[C@H]3C2)n1` it was 74.6% (active); in that of `Fc1ccccc1-c1cnnc(NCCc2cccc(Cl)c2)n1`, 37.3% (inactive); in that of `CC(C)CNC(=O)C(=O)NCCCc1ccc(N(C)C)cc1`, 33% (inactive).
Take `N#Cc1cccc(CN2CCN3C(C(=O)NCCCc4ccccc4)=COC3=NC2=O)c1`: the inhibition was 89.4% (active).
Take `c1csc(-c2cnc3ccc(-c4ccncc4)nn23)c1`: the inhibition was 74.1% (active).
In the case of `Brc1ccc2cc(Oc3ncccn3)ccc2c1` it was 5.33% (inactive); in that of `O=C(NCc1ccc(OC(F)F)cc1)c1cnccn1`, 85.3% (active); in that of `CN=c1scc(-c2cccc(Br)c2)n1N=Cc1ccccc1F`, -6.53% (inactive).
In the case of `O=C1NC2(CCN(C(=O)Nc3ccc(C(F)(F)F)cc3)CC2)Nc2cc(Cl)ccc21` it was -1.82% (inactive).
`Cc1cccc(CN2CCC(C(=O)Nc3cccc(-c4cccc(F)c4)c3)CC2)n1`: the inhibition is 76.4% (active).
Turning to `Cc1cc(=O)[nH]c(-n2nc(C)cc2NC(=O)c2cccc3ccccc23)n1`, the inhibition is 101% (active).
With `CCCC1CCCN(C(=O)c2cc3ccccc3cc2O)CC1` (configuration not stated) the figure was 23.5% (inactive); with `CC1(C)CC(=O)C(C(=O)Nc2sc3ccccc3c2Cl)C(=O)C1`, 98.3% (active); with `CN(Cc1ccc(F)cc1F)C(=O)NCc1ccccc1`, 93% (active).
In the case of `CN(C1CCCCC1)S(=O)(=O)NC1COc2ccccc21` (configuration not stated) it was 37.8% (inactive); in that of `Cc1ccc(OCc2cc(C(=O)N3CCC(C(=O)c4ccccc4)CC3)no2)cn1`, “inactive”.
With `O=C(NCc1cccc(COCc2ccco2)c1)c1ccccc1` the figure was 14.8% (inactive); with `CN(C)C=Nc1ccc(OC(F)F)c(Cl)c1`, 92% (active); with `O=C(NCCC(=O)N1CCOC(COCc2ccc(F)cc2Cl)C1)OCc1ccccc1` (configuration not stated), 61% (active).
With `Cc1c(C(=O)NCc2ccc(Cl)c(Cl)c2)sc(=O)n1Cc1cccc(F)c1`, the inhibition was 41.3% (inactive).
In the case of `O=c1c2cnc(N3CCOCC3)nc2ccn1-c1ccc(Cl)c(Cl)c1` it was 12.3% (inactive); in that of `O=C1/C(=C/c2cc3ccccc3o2)Oc2cc(O)ccc21`, 3.03% (inactive); in that of `Fc1ccc(CN2CCC(Cc3ccc(-c4ccccc4)cc3)CC2)cc1C(F)(F)F`, 59% (active).
In the case of `CN(CCCCCCCCCCN(C)C(=O)Oc1cccc([N+](C)(C)C)c1)C(=O)Oc1cccc([N+](C)(C)C)c1` it was 49.3% (inactive); in that of `O=C(Nc1nccn1CC1CC1)c1cc(F)c(Cl)cc1Cl`, 94.8% (active).
With `CCCc1cc(C(=O)N2C[C@H]3CC=C(C)C[C@H]3C2)ccn1` the figure was 76% (active).
Turning to `COc1ccccc1CNc1nccn(-c2cccc(C)c2)c1=O`, the inhibition is 12.8% (inactive).
In the case of `C1=CC(c2ccc(C=NNc3ccccn3)s2)CC1` (configuration not stated) it was -47.3% (inactive).
In the case of `CCCc1cc(=O)[nH]c(-n2nc(C)cc2NC(=O)C23CC4CC(CC(C4)C2)C3)n1`, the inhibition was 100% (active).
With `CCCCc1ccc(NC(=O)CSc2nc3nc(C)cc(C)n3n2)cc1` the figure was -36.7% (inactive); with `COc1cncc(-c2ccc(NC(C)=O)cc2)c1`, 85% (active).
With `c1cn(-c2ccc(Oc3ccc4c(C5CC5)noc4n3)cc2)cn1` the figure was 33.5% (inactive); with `Fc1ccc(OCc2nnc(-c3ccc(Br)cc3)o2)cc1`, -26.1% (inactive).
In the case of `Nc1ccc(N=Nc2ccccc2)c(N)n1` it was 93.8% (active).
Take `O=C(CCl)Nc1ccc(OC(F)F)c(Cl)c1`: the inhibition is 86.6% (active).
In the case of `O=S(=O)(Nc1c(F)cccc1Br)c1cc(Cl)cc(Cl)c1` it was 87.1% (active).
For the compound `Cc1cccc(C)c1OCC(O)Cn1cnc2ccc(Br)cc2c1=O` (configuration not stated), the inhibition is 33.4% (inactive).
With `CCn1c(=S)[nH]c2scc(-c3cccs3)c2c1=O` the figure was 98.8% (active); with `COc1ccc(/C=N\NC(=O)c2ccncc2)c(C(=O)O)c1OC`, 42.2% (inactive).
In the case of `c1ccc(CCNCCCOc2cccc3ccccc23)cc1` it was 58% (active).
Turning to `O=C1OCC(CO)(CO)N=C1NNc1cc(Cl)ccc1Cl`, the inhibition was 91.9% (active).
In the case of `C=CCNc1nc(NCCCN2CCCC2=O)c2sc(-c3ccccc3)cc2n1` it was 24.9% (inactive); in that of `CC1CCC(NC(=O)c2ccc(Br)o2)CC1` (configuration not stated), 25.1% (inactive).
Turning to `COc1ccc([C@H]2Oc3cc(OC)cc(OC)c3C[C@H]2O)cc1`, the inhibition was 70.8% (active).
In the case of `CCCCC(CC)CN1CNC(=S)NC1` (configuration not stated) it was 48.2% (inactive).
In the case of `CCOC1=CC(=O)N(Cc2ccccc2)C1` it was 48.1% (inactive).
With `CC(C)(C)c1ccc(-c2n[nH]c(=S)o2)cc1` the figure was 25.8% (inactive).
For the compound `N#CCc1ccc(Oc2ccc(C(=O)O)cc2)cc1`, the inhibition was 34.3% (inactive).
As for `O=C(Nc1cccc(Cl)c1Cl)C1COc2ccccc2O1` (configuration not stated), the inhibition was -20.1% (inactive).
In the case of `Cc1cccc(-n2cc(CNCC3CCCO3)c(-c3cccc(F)c3)n2)c1` (configuration not stated) it was “inactive”; in that of `COC(=O)c1ccc(CN(Cc2ccco2)Cc2ccc(C)s2)o1`, 73.9% (active).
With `CCNC(=S)n1ncc(C(=O)OCC)c1N` the figure was -17% (inactive).
In the case of `CC[n+]1c(-c2ccccc2)c2cc(N)ccc2c2ccc(N)cc21`, the inhibition is 99.5% (active).
With `Cn1c(=S)[nH]c2scc(-c3cccs3)c2c1=O` the figure was -21.9% (inactive).
For the compound `O=C(NCCc1ccccc1)c1ccc(OC2CCN(C(=O)C3CC34CCC4)CC2)cc1` (configuration not stated), the inhibition was 19.3% (inactive).
In the case of `NC(=O)CSc1nccc2c(OCc3ccc(F)cc3)cccc12` it was 77.4% (active); in that of `COc1ccc(-c2ccc(C(=O)N3CCCC(c4ccccc4)CC3)cn2)cc1` (configuration not stated), 36.2% (inactive); in that of `CCCCCCc1ccc(C(=O)N2CCSC2c2ccncc2)cc1` (configuration not stated), 95.1% (active).
With `O=S(=O)(Nc1cc(Cl)ccc1F)c1cc(Cl)ccc1Cl` the figure was 28.1% (inactive); with `CC(C)(C)c1ccc(COc2ccccc2C(N)=O)cc1`, 30.2% (inactive); with `CC(O)c1ccc(Oc2ccc(Br)cc2)cc1` (configuration not stated), 72.8% (active).

Source of the values: PubChem BioAssay AID1259343 (VanderVen Lab, College of Veterinary Medicine, Cornell …, 2017).
